Only some compounds are listed: those with a hit (about 0.63% of all), similar ones and a draw of the others.
ASM inhibitor: human S-ASM enzyme inhibition | Potency, µM (doses to about 57.5 µM), most hits filed as inhibitors | placental ASM, HMU-PC fluorogenic substrate, 60 min | P17405 | hit rate 0.006% among 340,000; active = well fitted inhibition curve with a large enough effect; inconclusive = small, poorly fitted or top-dose-only effect; inactive = no such curve, though single readings can be large or run the other way
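Steps: dispense placental human ASM, pin compound, wait 10 min at room temperature, add HMU-PC0 substrate at 9 uM final, incubate 60 min at 37 °C, add stop solution raising pH to 10, read fluorescence.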
gsp agonist: activates gsp, the McCune-Albright syndrome mutation; gsp mutant cells, cAMP HTRF, 30 min; Potency, µM (titrated, usually from 76.9 µM), actives largely listed as activators; hit rate 0.13% among 340,000; AID 624287; active = well fitted activation curve with a large enough effect; inconclusive = small, poorly fitted or top-dose-only effect, or another doubt; inactive = no such curve, though single readings can be large or run the other way; cell line not stated here;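 note: phosphodiesterase inhibitor Ro 20-1724 added with compounds to block cAMP breakdown; nearly all actives have a fitted effect of over 60% in size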
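Cells in DMEM/10% FBS with G418 were pretreated with compounds in DMSO plus […] (300 uM stock) for 30 min at 37C. cAMP was measured by HTRF (cAMP-d2 plus anti-cAMP antibody-K) after 30 min at room temperature.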
TSHR antag: human thyrotropin receptor antagonism. activity change, negative = inhibition, % at 11.5 µM. hit rate 0.2% among 330,000. AID 504810. TSHR-expressing cells, TSH-stimulated cAMP HTRF, 2 h; stronger effect = lower value;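 active = activity change below a set negative limit, meaning inhibition stronger than a set level, cut at about -70% in these data; inconclusive = activity change between two set negative limits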
Target sequence (P16473 whole entry, looked up): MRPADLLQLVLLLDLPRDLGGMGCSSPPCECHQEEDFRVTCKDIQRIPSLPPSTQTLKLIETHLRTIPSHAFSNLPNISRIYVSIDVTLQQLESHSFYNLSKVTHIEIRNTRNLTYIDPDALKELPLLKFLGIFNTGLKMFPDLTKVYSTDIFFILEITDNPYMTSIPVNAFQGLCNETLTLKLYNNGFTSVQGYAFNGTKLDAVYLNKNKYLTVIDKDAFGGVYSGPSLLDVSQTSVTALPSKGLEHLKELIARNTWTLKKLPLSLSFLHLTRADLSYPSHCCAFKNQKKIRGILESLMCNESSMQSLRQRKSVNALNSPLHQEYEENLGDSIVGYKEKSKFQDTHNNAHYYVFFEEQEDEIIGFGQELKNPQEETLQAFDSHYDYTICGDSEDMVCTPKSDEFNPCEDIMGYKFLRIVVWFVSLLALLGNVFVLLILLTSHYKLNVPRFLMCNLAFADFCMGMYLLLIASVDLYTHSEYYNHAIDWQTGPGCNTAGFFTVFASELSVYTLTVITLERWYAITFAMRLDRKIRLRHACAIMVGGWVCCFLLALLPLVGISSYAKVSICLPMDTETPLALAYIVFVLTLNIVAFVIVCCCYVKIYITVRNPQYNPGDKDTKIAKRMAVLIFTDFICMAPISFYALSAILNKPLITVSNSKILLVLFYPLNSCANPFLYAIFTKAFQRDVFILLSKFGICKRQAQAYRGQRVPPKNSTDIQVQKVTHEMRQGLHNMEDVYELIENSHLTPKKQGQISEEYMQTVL
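Read-out is FRET at 665 nm (cryptate excitation 337 nm) from a cryptate-tagged anti-cAMP antibody, competed by cell cAMP against cAMP-d2. Compounds are tested on freshly harvested TSHR cells challenged with 4nM TSH (EC80) for 2 hours at 37 deg C.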
gsp antagonist: antagonists of gsp mutant (McCune-Albright syndrome); gsp-mutant cells, cAMP HTRF, 30 min; Potency, µM (series often up to 76.9 µM), actives largely listed as inhibitors; hit rate 0.4% among 340,000; calls by dose curve; cell line not stated here;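 note: intracellular cAMP measured with PDE inhibitor Ro 20-1724 present during compound exposure; nearly all actives have a fitted effect of over 65% in size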
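HTRF cAMP read-out (cAMP-d2 plus anti-cAMP antibody-K in lysis buffer, 30 min RT). Before lysis, cells are exposed to compounds with […] for 30 min at 37C in DPBS containing Ca/Mg, BSA and Tween 20.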
A number is an active result; – = inactive; ? = inconclusive; · = no result given; [ ] = another dose, or the depositor's remark.

SMILES	ASM inhibitor	gsp agonist	TSHR antag	gsp antagonist
CN(C(=O)c1cccc(NC(=O)Cc2ccc(NC(=O)C3CCCN(S(=O)(=O)c4cccc([N+](=O)[O-])c4)C3)cc2)c1)C1CCCC1 (stereo unspecified)	–	·	·	–
COc1ccc(-c2csc(N3CCN(C(=O)c4ccccc4)CC3)n2)cc1	–	–	–	35.5µM
Cc1scc(C(=O)NNC(=S)NC(C)c2ccccc2)c1C (stereo unspecified)	–	–	–	–
Nc1ccccc1NC(=O)NC(=O)c1ccccc1	–	–[15.4 µM]	–	–
COc1ccc(Cl)cc1NC(=O)C1CCN(C(=O)Nc2ccccc2)CC1	–	–	–	–
CN(C)S(=O)(=O)c1cccc(NC(=O)c2ccc(COc3ccccc3)cc2)c1	–	–	–	31.6µM
Oc1ccc(COCc2ccc(F)cc2)c2cccnc12	·	·	–	·
CC(=O)Nc1ccc(NC(=O)Nc2cccc(Cl)c2)cc1	–	–	–	–
COc1ccc(-c2csc(N3CCN(C(=O)c4ccco4)CC3)n2)cc1	–	–	–	50.1µM
N#CC(C#N)=C1C=C2C=C(N3CCCCC3)CCC2CC1 (stereo unspecified)	–	–	–	40µM
COc1cc(CNCc2cccc3ccccc23)cc(OC)c1	–	–	–	50µM
CCn1c(SCC(=O)N2CCCC2)nc2c1c(=O)n(C)c(=O)n2C	–	8.91µM	–	–
C/C=C(/C)C(=O)OC1CC(C)(C)C[C@H]2C3=CC[C@@H]4[C@@]5(C)CCC(O[C@@H]6O[C@@H](C(=O)O)[C@@H](O)C(O[C@@H]7OC[C@H](O)[C@@H](O)[C@@H]7O[C@@H]7OC(CO)C(O)[C@@H](O)[C@@H]7O)C6O[C@@H]6OC(CO)C(O)C(O)C6O)[C@@](C)(CO)[C@@H]5CC[C@]4(C)[C@]3(C)CC(O)[C@@]12CO (stereo partly specified)	–	·	–	50.1µM
COc1ccc(C(=O)NCC(=O)N2CCN(c3ccc(F)cc3)CC2)cc1	–	–	–	–
O=C(NCCN1C(=O)S/C(=C/c2cccnc2)C1=O)C1CC(=O)N(Cc2ccccc2)C1 (stereo unspecified)	–	–	–	–
CCc1nnc(NC(=O)CSc2nc(-c3ccccc3)cc(-c3ccc(OC)cc3)c2C#N)s1	–	–	–	–
CCN1CCN(C(=O)c2ccc(-c3nc4ccccc4s3)s2)CC1	–	–	–	–
O=C(COC(=O)c1ccccc1C(=O)c1ccc(Cl)cc1)NCC1CCCO1 (stereo unspecified)	–	–[15.4 µM]	–	–
O=C(O)c1cc(C(F)(F)F)nc2c(C(F)(F)F)cccc12	–	–	–	–
Nc1cc2c(cc1C(=O)c1cccc(Br)c1)OCCO2	–	–[15.4 µM]	–	–
Cc1cccc(OCC(O)CN2C(C)(C)CC(O)CC2(C)C)c1 (stereo unspecified)	–	–	·	–
O=C1CC[C@@H](O)CCN1CC[C@H](Sc1ccccc1)c1ccccc1	–	·	–	–
O=C(CSc1nc2ccc([N+](=O)[O-])cc2[nH]1)NC1CCCCC1	–	–	–	28µM
O=C(Nc1nc2cc3c(cc2s1)OCCO3)c1cccc(N2C(=O)CCC2=O)c1	–	?	–	–
COc1ccccc1NC(=O)CCN1C(=O)c2ccccc2C1=O	–	–[15.4 µM]	–	–
SMILES	ASM inhibitor	gsp agonist	TSHR antag	gsp antagonist
O=c1c2ccccc2nnn1Cc1ccc2ccccc2c1	–	–[15.4 µM]	–	–
COc1cccc(C2/C(=C(/O)c3ccc4c(c3)OCO4)C(=O)C(=O)N2CCN2CCOCC2)c1 (stereo unspecified)	–	11µM	–	–
Cc1cccc(N2CCN(C(=O)CCS(=O)(=O)c3ccc4c(c3)NC(=O)CO4)CC2)c1C	–	–	–	31.6µM
Cc1[nH]c2ccc(C(=O)NCCCN(C)C3CCCCC3)cc2c1C	–	–	–	–
Cc1ccccc1Oc1nnc(-c2cccs2)c2ccccc12	–	–[15.4 µM]	–	25µM
O=C(Nc1ccccc1)Nc1cccc(Cl)c1	–	–	–	31.6µM
COc1ccc(-c2noc(CCC(=O)N3CCN(c4cccc(OC)c4)CC3)n2)cc1	–	·	–	44.7µM
CCN(CC)C1=CC2=CC(=C(C#N)C#N)CCC2CC1 (stereo unspecified)	–	–[15.4 µM]	–	–
Cc1cccc(NC(=O)CSCC(=O)Nc2ccccc2N2CCCC2)c1	–	–[15.4 µM]	–	–
N#Cc1c(-c2ccc([N+](=O)[O-])cc2)nc2n(c1=O)CCS2	–	14.1µM	–	–
CCn1c(COc2cccc(C)c2)nnc1SCC(=O)Nc1cccc(C(=O)OC)c1	–	–	–	28µM
O=C(Cc1ccccc1)Nc1cccc(N2C(=O)C=CC2=O)c1	–	–	-71.3	–
N#Cc1c(C(F)(F)F)cc(-c2ccc(F)cc2)[nH]c1=O	–	–[15.4 µM]	–	–
O=C(CCN1N=C(c2ccccc2)CCC1=O)NCCCN1CCOCC1	–	–	–	–
CC(CC(=O)N1CCN(c2ccccc2)CC1)S(=O)(=O)c1ccc2c(c1)NC(=O)CO2 (stereo unspecified)	–	?	–	50.1µM
CCOC(=O)[C@H]1[C@H]2COc3ccc(OC)cc3[C@@H]2N2C(=O)CN(CCc3c[nH]c4ccccc34)C(=O)[C@@]12C	–	–	–	–
CC1(C)c2ssc(=S)c2-c2ccccc2N1C(=O)c1ccco1	?	–	-74	–
OC1(c2ccc(F)cc2)CSC(=Nc2cccnc2)N1Cc1ccco1 (stereo unspecified)	–	–[15.4 µM]	–	·
CCOC(=O)c1ccc(NC(=O)CCc2nc(-c3cccc(C)c3)no2)cc1	–	–	–	35µM
O=c1[nH]c2ccc(S(=O)(=O)N3CCC(Cc4ccccc4)CC3)cc2o1	–	–	–	25µM
O=C1OC(c2ccccc2)Cc2cc(C(=O)N3CCN(c4ccc(F)cc4)CC3)ccc21 (stereo unspecified)	–	–	–	–
O=C(O)c1ccc(S(=O)(=O)N[C@H](Cc2ccc(C(F)(F)F)cc2)C(=O)O)cc1	·	·	–	·
Cc1cc(C)cc(-n2ccn(CC(=O)NCCc3ccccc3)c(=O)c2=O)c1	–	–	–	–
Cc1ccc(Sc2c(C=O)c3ccccc3n2C)cc1	–	18µM	–	–
COc1ccc(Cl)cc1NC(=O)CCc1nnc2ccc(N3CCC4(CC3)OCCO4)nn12	–	?	–	–
CSCSC1=C(C#N)C(c2ccccc2Cl)C(C(C)=O)=C(C)N1 (stereo unspecified)	–	–	-79.8	–
O=C(Nc1ccc(Cl)cc1)Nc1nnc(-c2ccncc2)s1	–	–	–	–
CCOc1ccccc1N1CCN(C(=O)CCCN2C(=O)c3cccc4cccc(c34)C2=O)CC1	–	–	-81	–
